Most compounds without a hit are left out; they make up all but 19% or so of the library.
IL1B secr inh – inflammasome signaling inhibition, IL-1 beta readout; THP-1 LPS/ATP IL-1B secretion, AlphaLISA, 16 h; stronger effect = lower value; activity change, % at 57.5 µM; 4.7% of 360,000 active; AID 743279; in the data active = activity change below about -50%; inconclusive = mostly about -30% to -49%
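THP-1 cells pretreated 1 hr with compounds (up to 57.5 uM final), then stimulated with LPS (250 ng/mL final) plus ATP (1.25 mM final); secreted IL-1B measured by AlphaLISA after 16 hr, decreased signal indicating inhibition.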
TDP1 cell noCPT – qHTS for Inhibitors of human tyrosyl-DNA phosphodiesterase 1 (TDP1): qHTS in cells in absence of CPT; Potency, µM (top dose mostly 46.2 µM), usual class: inhibitors; AID 686978, 2013; DT40 Tdp1-/- hTDP1 cells, no CPT, ATP luminescence, 48 h; 15% of 420,000 active; also: nearly all actives have a fitted effect of over 55% in size
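Stably hTDP1-transfected Tdp1-null chicken DT40 cells were treated with library compounds minus camptothecin and grown for at least 48 hr at 37 °C, after which cellular ATP was quantified by luminescence.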
HT1080 IDH1KD tx – kills HT-1080 cells with IDH1 knockdown; Potency, µM (series often up to 46.1 µM), hits mostly cytotoxic; 2% of 360,000 active; AID 686971; HT-1080 IDH1 knockdown viability, ATP luminescence, 48 h
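% activity derives from luminescence (CellTiter-Glo), normalised to DMSO and no-cell wells. HT-1080-IDH1KD cells, 750/well, had 48 h compound exposure at 37 °C.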
HT1080-NT tox – kills 2HG-producing HT-1080-NT fibrosarcoma cells; 1.6% of 360,000 active; Potency, µM (series often up to 46.1 µM), actives largely listed as cytotoxic; AID 686970; HT-1080-NT fibrosarcoma viability, CellTiter-Glo ATP luminescence, 48 h;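 also: NT is the 2HG producing partner of a matched IDH1 knockdown line; nearly all actives have a fitted effect of over 55% in size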
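Viability of the 2HG-overproducing fibrosarcoma line after 48 hours of compound exposure at 37 degrees C was determined by luminescence with CellTiter-Glo, and concentration-effect curves were then fitted and categorized.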
DT40 TDP1 CPT – DT40-hTDP1 cell growth loss with CPT | chicken DT40 Tdp1-/-;hTDP1 cells + 20 nM CPT, ATP luminescence, 48 h | Potency, µM (titrated, usually from 46.2 µM), actives largely listed as inhibitors | 12% of 420,000 active | AID 686979; also: nearly all actives have a fitted effect of over 55% in size
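Chicken DT40 Tdp1-/- cells complemented with human TDP1, 400 cells/well, exposed to compounds plus 20 nM camptothecin for at least 48 h at 37 C; viability read as ATP content by CellTiter-Glo luminescence.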
A number is an active result; – = inactive; ? = inconclusive; · = no result given; [ ] = another dose, or the depositor's remark. Unless noted, calls follow the shape of the dose curve; as a rule, active = well fitted curve in the direction sought with a large enough effect; inconclusive = small, poorly fitted or top-dose-only effect, or another doubt; inactive = no such curve, though single readings can be large; an effect the other way counts as inactive or inconclusive.

SMILES	IL1B secr inh	TDP1 cell noCPT	HT1080 IDH1KD tx	HT1080-NT tox	DT40 TDP1 CPT
COc1cccc(C2(CC(=O)N3CCCCC3CO)CC(=O)N(C)C2=O)c1 (stereo not given)	·	–	·	·	–[9.04 µM]
O=c1ccc(=O)n(-c2ccccc2)[nH]1	–	?	–	–	16µM
Cc1c(C(C)C[C@H](C)O)oc(=O)c2c1Oc1c(C)c(C(C)C[C@H](C)O)oc(=O)c1C2 (stereo not given in full)	–	?	–	–	?
CCOc1ccc2ccccc2c1/C=N/NC(=O)c1ccc(C)nc1	–	?	–	–	–
O=C(Cc1ccccc1)c1c[nH]c(C(=O)C(Cl)(Cl)Cl)c1	–	6.51µM	–	–	2.91µM
CC1=N/C(=C\c2ccc([N+](=O)[O-])cc2)C(=O)N1c1ccc(Br)c(C)c1	–	5.8µM	–	–	12µM
CC(=O)Nc1ccc(NC(=O)c2ccc(COc3ccc(Cl)cc3Cl)o2)cc1	·	16.4µM	·	·	16.4µM
COc1ccc(C2C(=O)N(C3CCCCCC3)CC(=O)N2Cc2ccccc2)cc1 (stereo not given)	·	26µM	·	·	23µM
CCN(CC)c1ccc(/C=C/c2ccc3ccc(OC)cc3[n+]2CC)cc1	-82.6	0.184µM	?	?	0.0651µM
O=C(Nc1ccc2nc(SCC(=O)N3CCOCC3)sc2c1)c1cccc(Cl)c1	·	18.4µM	·	·	14.6µM
O=S(=O)(NCCCSc1ccccc1)c1ccccc1F	–	–	–	–	?
O=C(c1ccc(S(=O)(=O)Nc2ccc(F)cc2)cc1)N1CCN(c2ccccn2)CC1	-54	18µM	–	–	?
CNC(=O)C[C@@H](N)C(=O)N[C@@H](C(=O)N[C@@H]1C(=O)N2[C@@H]1SC(C)(C)[C@@H]2C(=O)O)c1ccc(O)cc1	·	–	·	·	–
O=C(Nc1cccc(-c2nnc(-c3ccccc3)o2)c1)C1CC1	?	?	–	–	?
Oc1ccc(Nc2ncnc3scc(-c4ccccc4)c23)cc1	–	8.2µM	–	–	?
CN(C(=O)COc1cccc(C#N)c1)C1CCS(=O)(=O)C1 (stereo not given)	–	–	–	–	–
COc1ccc(N(CC(=O)NCc2ccccc2)S(=O)(=O)c2c(C)n[nH]c2C)cc1	–	–	–	–	21µM
CCCCCCC(=O)Nc1ccc(C(=O)N/N=C/c2cccnc2)cc1	–	–	8.2µM	23µM	–
CCOc1ccc(NC(=O)COC(=O)c2ccc3ncsc3c2)cc1OCC	–	–	–	–	–
O=C(NC(=S)NNC(=O)c1ccccc1O)c1ccc(F)cc1	–	?	?	?	?
COc1ccccc1-c1nnc(NC(=O)c2ccc(S(=O)(=O)N(C)C)cc2)o1	–	23µM	?	–	?
COC(=O)/C(C#N)=C/c1cc(C)sc1C	·	–	–	–	–
CCCCOc1ccc(C(=O)N/C(=C/C=C/c2ccccc2)C(=O)NC)cc1	–	–	–	–	26µM
COc1ccc(C2=Nn3c(nnc3-c3ccco3)SC2)cc1OC	–	23.1µM	–	–	?
Cc1ccccc1S(=O)(=O)NC(=O)C1(C)CCN1C(=O)CC1CCCC1 (stereo not given)	–	–	?	–	–
SMILES	IL1B secr inh	TDP1 cell noCPT	HT1080 IDH1KD tx	HT1080-NT tox	DT40 TDP1 CPT
CC(C)c1ccc(CN(C)C(=O)c2ccc(S(=O)(=O)NCc3ccco3)cc2)cc1	–	21µM	–	–	21µM
COc1cc2c(cc1OC)[C@@H]1C(=O)c3ccc4c(c3O[C@@H]1CO2)C=CC(C)(C)O4	·	0.106µM	·	·	0.15µM
NC(=S)NN=Cc1cc(-c2cccc(N)c2)ccn1	–	4.1µM	?	–	3.7µM
CCCn1c(=O)n(C)c(=O)c2c(SCC(=O)NCc3ccco3)nc(C3CC3)nc21	–	?	–	–	?
CN(CC(=O)Nc1ccccc1Br)C(=O)c1ccccc1OCc1ccc(Cl)cc1	-59	18µM	–	–	?
O=C(N/N=C/c1cccc(OCC(=O)N2CCCC2)c1)C(=O)Nc1ccccc1F	–	?	–	?	–
Cc1ccc(S(=O)(=O)Nc2cc(C)cn(Cc3ccccc3)c2=O)cc1	–	16.4µM	–	–	20.6µM
CCN1CCN(c2cc(N3CCN(C(=O)c4ccco4)CC3)c3c4c(onc24)-c2ccccc2C3=O)CC1	-52	9.2µM	?	?	7.3µM
CN1CCN(C(=O)Cn2ncc3c4ccccc4n(Cc4ccc(Cl)cc4)c3c2=O)CC1	·	10µM	·	·	23µM
Clc1ccccc1/C=N/Nc1cc(N2CCOCC2)ncn1	–	–	–	–	–
Cc1oc(-c2ccc(Cl)cc2)nc1CN1CCC(C(=O)NCc2cccs2)CC1	-54	?	?	21µM	?
CN(C)CCNC(=O)C1Cc2c(-c3ccccc3Oc3ccccc3)ccnc2O1 (stereo not given)	–	18µM	23µM	?	29µM
O=C(CCN1CCC(c2cccs2)=N1)c1cccs1	–	5.2µM	–	–	5.8µM
Cn1c(=N)n(CC(=O)c2cccs2)c2ccccc21	–	–	–	–	?
FC(F)(F)c1nnc2ccc(N3CCCCC3)nn12	–	–	–	–	–
Nc1cccn2c(-c3ccc(Cl)cc3)cnc12	–	18.4µM	–	–	?
COc1ccc(CN2Cc3ccccc3OC(c3ccccc3OC)C2)cc1O (stereo not given)	·	?	·	·	–[9.04 µM]
CCc1ccc(CNC(=O)C2CCN(c3nn4cc(-c5ccc(OC)cc5)nc4s3)CC2)cc1	·	–	·	·	–
Cc1c(CC(=O)N2CCCCC2)c(=O)oc2cc(O)ccc12	·	–	·	·	–
Cc1cc2ccccn2c1C(=O)c1cc([N+](=O)[O-])cc([N+](=O)[O-])c1	–	–	–	–	–
CCCCn1cc(S(=O)(=O)c2ccc(Cl)cc2)c(=O)c2cc(F)c(N3CCCCC3)cc21	·	12µM	·	·	12µM
COc1ccc(-c2csc(C(O)c3ccc(F)cc3)n2)cc1OC (stereo not given)	–	–	–	–	?
CS(=O)(=O)c1ccc(C(=O)OCC(=O)Nc2cc(C(F)(F)F)ccc2Cl)cc1[N+](=O)[O-]	·	?	·	·	11µM
NC(=O)C1CC12c1ccccc1-c1ccccc12 (stereo not given)	–	–	–	–	–

High-throughput results deposited in PubChem BioAssay by National Center for Advancing Translational Sciences (NCATS).
